The whole screen tested about 53,000 compounds, of which about 900 (1.7%) showed an effect of 50% or more. This excerpt belongs to a sample that is enriched for strong results.
Test system: Mycobacterium tuberculosis
Assay: Cornell - Phenotypic assay to identify agents that inhibit growth of Mycobacterium tuberculosis
Type: functional
Parameters: scale not given: direction of the effect not stated beside the values
Settings: 10 mM as filed; unlikely as a test dose

SMILES	Percent Effect [%]
O=C(Nc1ccnc(OC2CCOC2)c1)c1ccccc1Cl (stereo not given)	61.48
N#Cc1cn[nH]c1NCc1cc(Br)ccc1O	-2.668
Cn1cc(CN2CC[C@H](O)[C@@H](n3ccc(=O)[nH]c3=O)CC2)cn1	-40.44
C[C@@H]1CN(c2nc3c(cc2C(N)=O)CCC3)CC[C@@]1(O)C1CCC1	6.158
Clc1ccc(C2(CNC3=NCCN3)CC2)cc1.I	-15.81
CCOc1ccc(S(=O)(=O)NC(=O)c2c(C)noc2C(C)C)cc1	49.48
Fc1ccc(C2CCCN2Cc2nnnn2C2CC2)cc1 (stereo not given)	-22.59
CC(C)C(=O)N1CCN(C(=O)c2cc(C(C)C)no2)[C@H]2CS(=O)(=O)C[C@H]21	24.89
Cc1ccccc1CN1CCOC(c2nccc(CN(C)C)n2)C1 (stereo not given)	-48.65
CCOc1cccc2c1OCC(C(=O)NS(=O)(=O)c1ccc(C)s1)=C2	107.6
N#Cc1ncn(CCC(=O)Nc2cc(Cl)ccc2Cl)n1	44.53
O=S(=O)(c1ccc(F)c(F)c1)n1cc(Cl)cn1	-7.033
Cc1noc(CCCC(=O)NCCc2cc3ccccc3[nH]2)n1	55.01
Cc1c(CN2CCC(C(=O)O)(n3cccn3)CC2)oc2ccccc12	-1.551
c1cncc(CN2CCCCC2c2ccc(Nc3cnccn3)nc2)c1 (stereo not given)	29.23
Cn1ccnc1CNC1CCCOc2c1ccc1ccccc21 (stereo not given)	21.15
Cc1nn(-c2ccc(F)cc2)c2[nH]nc(N)c12	67.22
c1cc(-c2nc3c(c(NCCc4c[nH]cn4)n2)CCNCC3)ccn1	-23.76
COc1ccc(-c2cn([C@H](CO)CC(C)C)nn2)cn1	26.72
CCCN(CCO)S(=O)(=O)c1ccc2[nH]c(=O)[nH]c2c1	11.31
CCc1cc(C(=O)N2CCC3(CCCN(CC4CC4)C3=O)C2)cs1 (stereo not given)	1.27
O=C1[C@H]2CCCC[C@H]2C(=O)N1c1cnn(Cc2cccc(F)c2)c1	24.19
CCc1ccc(CN2CCN(c3ccc(Cl)nn3)CC2)nc1	44.3
Cc1cn([C@@H]2CC3(CCNCC3)OC[C@@]2(C)O)c(=O)[nH]c1=O	56.73
CCc1nc(CN(C)C(=O)CSC)no1	7.399
COc1cc([C@@H]2N[C@H](c3nccs3)Cc3ccsc32)cc(OC)c1OC	44.3
O=S(=O)(c1ccc(-c2cnco2)cc1)N1CCCC2(CCNCC2)CC1	-3.285
N#CC1COCCN1C(=O)c1ccc2[nH]ccc2c1 (stereo not given)	10.98
COc1nccnc1-c1cc(NC2CCCC2)nc2[nH]ccc12	101.6
O=C(Nc1cccnc1)[C@H]1C[C@H]2OCC[C@H]2N(Cc2ccc(F)cc2)C1.O=C(O)C(F)(F)F.O=C(O)C(F)(F)F	11.11
